TDP1 cell noCPT: qHTS for Inhibitors of human tyrosyl-DNA phosphodiesterase 1 (TDP1): qHTS in cells in absence of CPT; DT40 Tdp1-/- hTDP1 cells, no CPT, ATP luminescence, 48 h; actives 15% (n = 420,000); Potency, µM (series often up to 46.2 µM), for inactives: at the highest dose activity change, negative = growth inhibition, actives largely listed as inhibitors; further: nearly all actives have a fitted effect of over 55% in size
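DT40 Tdp1-/-;hTDP1 cells, no CPT (DMSO vehicle only), 400 cells/well; compounds pin-transferred; ≥48 hr, 37 °C; CellTiter-Glo 30 min RT dark, luminescence read.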
GCN5L2 inh: qHTS Assay for Inhibitors of GCN5L2. AID 504327, 2011. Histone acetyltransferase KAT2A (Homo sapiens), Q92830. GCN5L2 HAT assay, ThioGlo1 CoA-SH fluorescence. Potency, µM (titrated, usually from 58.9 µM), for inactives: top-dose activity change, negative = inhibition, actives largely listed as inhibitors. actives 0.21% (n = 390,000)
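Free CoA generated was detected with ThioGlo1 (50uM) fluorescence at Ex340nm/Em540nm, read immediately and after 20 min at room temperature. Enzyme, 20 nM in HEPES pH 7.5 buffer, saw compounds 15 min before adding 75uM H3(1-25) peptide and 70uM acetyl-CoA.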
DT40 TDP1 CPT: qHTS for Inhibitors of human tyrosyl-DNA phosphodiesterase 1 (TDP1): qHTS in cells in presence of CPT. Potency, µM (top dose mostly 46.2 µM), for inactives: top-dose activity change, negative = growth inhibition, most hits filed as inhibitors. chicken DT40 Tdp1-/-;hTDP1 cells + 20 nM CPT, ATP luminescence, 48 h. AID 686979, 2013. actives 12% (n = 420,000); further: nearly all actives have a fitted effect of over 55% in size
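Cell growth measured by CellTiter-Glo luminescence after a minimum 48 h, 37 C compound exposure with 20 nM CPT in Tdp1-knockout DT40 cells stably expressing hTDP1, seeded 400/well; qHTS titration format.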
PLK1 PBD inh: qHTS for Inhibitors of PLK1-PDB (polo-like kinase 1 - polo-box domain): Primary Screen; Serine/threonine-protein kinase PLK1 (Homo sapiens), P53350; Plk1 PBD binding of FITC phosphopeptide, fluorescence polarization; Potency, µM, for the others: max response, negative = inhibition, hits mostly inhibitors; actives 2.8% (n = 360,000); further: series mostly up to about 57 µM; nearly all actives have a fitted effect of over 65% in size
TDP1 block: qHTS Assay for Inhibitors of Tyrosyl-DNA Phosphodiesterase (TDP1). Tyrosyl-DNA phosphodiesterase 1 (Homo sapiens), Q9NUW8. recombinant TDP1, AlphaScreen DNA substrate cleavage. Potency, µM (highest dose often 130 µM), for the others: top-dose activity change, negative = inhibition, usual class: inhibitors. actives 0.28% (n = 350,000); further: nearly all actives have a fitted effect of over 40% in size
Target sequence (Q9NUW8 whole entry, looked up): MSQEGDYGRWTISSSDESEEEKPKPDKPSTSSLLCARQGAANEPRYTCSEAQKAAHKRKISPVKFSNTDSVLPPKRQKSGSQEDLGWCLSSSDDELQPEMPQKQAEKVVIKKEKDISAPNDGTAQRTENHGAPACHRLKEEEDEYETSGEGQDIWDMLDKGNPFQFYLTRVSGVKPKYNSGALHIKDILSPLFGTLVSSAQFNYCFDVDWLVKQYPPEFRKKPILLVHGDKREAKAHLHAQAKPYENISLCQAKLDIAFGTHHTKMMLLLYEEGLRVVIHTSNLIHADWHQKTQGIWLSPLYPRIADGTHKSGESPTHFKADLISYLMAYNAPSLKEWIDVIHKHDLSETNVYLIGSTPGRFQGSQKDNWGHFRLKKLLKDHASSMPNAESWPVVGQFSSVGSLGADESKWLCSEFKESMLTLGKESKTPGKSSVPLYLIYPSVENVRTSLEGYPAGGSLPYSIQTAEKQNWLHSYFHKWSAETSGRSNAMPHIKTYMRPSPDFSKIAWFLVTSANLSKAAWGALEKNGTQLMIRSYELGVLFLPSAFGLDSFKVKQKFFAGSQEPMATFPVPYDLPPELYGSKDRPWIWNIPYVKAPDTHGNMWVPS
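Tdp1 1 nM final; 15 min RT w/ cpd; substrate 15 nM, 5 min; beads 10 ug/ml, 10 min; AlphaScreen read. Neg ctrl: no enzyme.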
VDR inhibitor: Inhibitors of the vitamin D receptor (VDR): qHTS. Potency, µM, for the others: max response, negative = inhibition, actives largely listed as inhibitors. actives 0.93% (n = 400,000). AID 504847, 2011. Vitamin D3 receptor (Homo sapiens), P11473. VDR-SRC2-3 peptide fluorescence polarization, 2 h
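Signal is fluorescence polarization, reporting how far test compounds block the interaction of VDR with the SRC2-3 coregulator peptide after a 2 h room-temperature incubation.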
* hit, by the source's call; ? = inconclusive; . = no result shown; [ ] = remark or other dose. A selection: hits, their analogues and other compounds. The true share with any hit is near 18%. The call rests on the fitted dose curve; in most records, active means well fitted curve in the direction sought with a large enough effect; inconclusive means small, poorly fitted or top-dose-only effect, or another doubt; inactive means no such curve, though single readings can be large; an effect the other way counts as inactive or inconclusive. On the % scale 0 is the no-effect control and ±100 the full control effect; potency means the concentration at half of the fitted maximal effect.

SMILES | TDP1 cell noCPT | GCN5L2 inh | DT40 TDP1 CPT | PLK1 PBD inh | TDP1 block | VDR inhibitor
Cn1c(SCC(=O)N2CCOCC2)ncc(C(=O)Nc2ccccc2)c1=O | -25% | -2% | ? | . | 5% | -2%
CC(Sc1nnc(-c2ccncc2)n1C)C(=O)Nc1nccs1 (centres undefined) | 2% | 0% | 0% | -8% | . | -10%
O=C(Nc1nc2c(F)cc(F)cc2s1)c1ccccn1 | 0.73µM* | -5% | 0.65µM* | -17% | 6% | -1%
COc1ccccc1N1CCN(S(=O)(=O)c2ccc3c(c2)CCCN3C(C)=O)CC1 | ? | -14% | ? | . | 5% | -3%
CN1CCN(C(=O)Cn2c(-c3cccs3)cc3cc(Cl)ccc32)CC1 | 23µM* | -6% | ? | . | 4% | 14%
CC(C)C[C@H]1CN=C(N(C)C)N1CC1CCCC1 | ? | -3% | ? | -16% | -3% | -6%
CCN(CC)S(=O)(=O)c1ccc(NC(=O)c2c(C)oc3ncnc(N4CCCCC4)c23)cc1 | 15µM* | 22% | 21µM* | . | 5% | 5%
COC(=O)[C@@]1(C)C=C[C@@H](Cc2ccccc2)N1C | . | . | . | . | 10% | .
COc1cc(C(c2sc3nc(C)nn3c2O)N2CCN(c3ccccc3)CC2)cc(OC)c1OC (centres undefined) | ? | -3% | ? | 1% | 3% | -7%
N#Cc1cccc(C=C(C(=O)c2ccccc2)c2ccccc2)c1 | 19µM* | . | 12µM* | . | . | .
CC1=C(C(=O)N(C)C)CC(CC(=O)NCCCCc2ccccc2)C(=O)N1Cc1ccc(C(C)(C)C)cc1 (centres undefined) | 13µM* | . | 16µM* | -5% | . | .
Nc1cc(S(=O)(=O)O)cc2ccc(S(=O)(=O)O)cc12 | 7% | . | 14% | -10% | . | 5%
COc1ccc(CNC(=O)c2ccc3c(c2)N(Cc2ccc(C)cc2)CCS3)cc1 | ? | 2% | ? | . | 4% | -14%
O=C(Cn1c(=O)c2cccn2c2ccc(F)cc21)NCCCN1CCN(c2ccccc2F)CC1 | ? | -10% | ? | -2% | 6% | 4%
CCCN(CCC)CC(O)Cn1cc(/C=C/C(=O)c2ccc(C)cc2)c2ccccc21 (centres undefined) | 21µM* | -18% | ? | . | 8% | -1%
Cc1ccc(CNC(=O)c2ccc(Cn3c(=O)c4ccccc4n(CC(=O)Nc4ccc(C)cc4C)c3=O)cc2)cc1 | ? | -7% | 16µM* | . | 0% | -12%
Cc1ccc(Nc2cc(-n3nc(C)cc3C)ncn2)cc1 | -28% | 0% | -21% | 4% | 6% | 7%
CCN(CC)C(=O)Cn1cc(SCC(=O)NC2CCCCC2)c2ccccc21 | -21% | . | -23% | -8% | . | .
CCOC(=O)c1c(Nc2ccc(O)cc2)nnc(-c2ccccc2)c1-c1ccccc1 | ? | 3% | ? | . | . | -14%
COc1ccccc1CNC(=O)CCCc1nnc2n(C)c(=O)c3sccc3n12 | ? | -8% | -5% | -15% | 3% | 1%
O=C(NCc1ccccn1)c1cnn(-c2nccc(-c3cc4ccccc4o3)n2)c1C1CC1 | -29% | . | 4%[9.04 µM] | . | . | .
COc1ccc(CN2CCN(Cc3ccc4cc(F)ccc4n3)CC2CCO)c(C)c1C (centres undefined) | ? | -1% | 16µM* | -15% | 4% | 4%
O=C(N/N=C/c1cccs1)c1cccnc1 | 23µM* | -5% | 1% | 5% | -1% | 1%
CCOC(=O)[C@]12CCC=C1N(CCC1=CCCCC1)C(=O)[C@H](CC(=O)N1CCCC1)C2 | ? | . | 23µM* | -21% | . | .
NC(=O)c1ccccc1OCc1nnc(-c2ccccc2Br)o1 | 29µM* | -3% | 23µM* | -6% | 1% | -12%
SMILES | TDP1 cell noCPT | GCN5L2 inh | DT40 TDP1 CPT | PLK1 PBD inh | TDP1 block | VDR inhibitor
Clc1cccc(CNc2ccn3nc(-c4cccc(Cl)c4)cc3n2)c1 | ? | . | ? | 2% | . | .
COc1cc(CNc2ncnc3c2ncn3[C@H]2CN(Cc3cccc4ccccc34)C[C@@H](CO)O2)cc(OC)c1OC | 23µM* | . | 18µM* | 10% | . | .
COc1ccc(-n2cc(-c3ccccc3)c3c(NCCCN4CCOCC4)ncnc32)cc1 | ? | 0% | ? | -1% | 6% | -12%
Cc1ccc(F)c(S(=O)(=O)NC(=O)C2(C)CCN2C(=O)C2(c3ccc(Cl)cc3)CC2)c1 (centres undefined) | -4% | . | -10% | 1% | . | .
O=C(Cn1sc2ccccc2c1=O)Nc1ccccc1 | 2.1µM* | . | 2.3µM* | 1.2µM* | . | .
CCN1C=CC(=C2C(=O)c3ccccc3C2=O)C=C1 | 15µM* | ? | 16µM* | 0% | 4% | -1%
O=C(NC1CCCc2c1cnn2-c1ccccc1F)c1ccccn1 (centres undefined) | ? | -2% | ? | -14% | 6% | 5%
O=[N+]([O-])c1cccc(/C=C/c2ccccc2)c1 | 0% | . | 1% | . | . | .
O=P(c1ccccc1)(c1ccccc1)c1cnc2ccccn12 | . | . | . | . | 2% | .
CC(C)(C)S(=O)(=O)N1C[C@@H]2CC/C=C\C/C=C\2[C@H]1CCO | 8.2µM* | . | 13µM* | -9% | . | -14%
C/C=C/c1ccc2c(c1)O[C@H](CN(C)CC1CCOCC1)[C@@H](C)CN([C@H](C)CO)S2(=O)=O | 18µM* | . | 23µM* | 1% | . | .
CCc1ccccc1NC(=O)CCNS(=O)(=O)c1ccc2c(c1)CCCC(=O)N2 | . | 2% | . | . | 8% | 19%
CCCCc1nnc(NC(=O)CSc2nc(O)c(-c3ccccc3)c(=O)[nH]2)s1 | -12% | -3% | 4% | -12% | 0% | -15%
O=C(C1=C[C@@H](c2coc3ccccc3c2=O)C[C@@H](OCc2ccc(CO)cc2)O1)N1CCN(Cc2ccc3c(c2)OCO3)CC1 | 15µM* | 0% | 21µM* | -10% | 8% | -4%
COc1cc2sc3cc(NCc4ccc(C)o4)ccc3c(=O)c2cc1OC | 15µM* | -19% | ? | 0% | 5% | 4%

Screening data (PubChem BioAssay)
